Results: PubChem BioAssay (NCI)
Compounds without any hit were thinned out: in the full panel of roughly 83,000, 20% have a hit.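 In brief: 96-well plates, 48 h treatment, single concentration, percent growth endpoint.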 A number with no mark means an inactive call. Active and inactive are the calls of the source.

System: HS 578T breast
Experiment: NCI-60 one-dose screen, 48 h (100 = growth as untreated, 0 = no growth, -100 = all killed)
Conditions: 10 µM unless noted
Experimental: Growth inhibition of the HS 578T human tumor cell line is measured as a screen for anti-cancer activity. Cells are grown in 96 well plates and exposed to the test compound for 48 hours. Compounds are tested at a single concentration, which is 10^-5 M for most compounds. The reported endpoint is percent growth (GI% or GIPRCNT), where numbers from 0 - 100% represent growth inhibition, and numbers from -100% - 0 represent cell death. For example, a value of 40 represents 60% growth inhibition. A value of 0 means no net growth occurred over the course of the experiment. A value of -40 indicates 40% of cells at the beginning of the experiment died by the end of the experiment. A value of -100 means all cells are dead at the end of the experiment.
NCI-60 Human Tumor Cell Lines Screen was performed using the standard one-dose NCI protocol, which is described in more detail at https://dtp.cancer.gov/discovery_development/nci-60/default.htm.
Compounds with GIPRCNT values below 10 were considered active. Activity score was based on GIPRCNT using the following formula: […]
Score is 0 for GIPRCNT values of 100 or above, 50 for GIPRCNT values of 0, and 100 for GIPRCNT values of -100.

First: Nc1nc(Cl)cc(NCc2ccc(CNc3cc(Cl)nc(N)n3)cc2)n1
Second: Nc1ncc(-c2ccc3ncnc(Nc4ccc(F)c(Cl)c4)c3c2)cn1
The growth of the first is higher: 100% for the first, 34.6% for the second.

First: Cc1ccc(Cn2cc(COc3ccc4c5ccnc(C)c5n(CCCc5ccccc5)c4c3)nn2)cc1
Second: CC(=O)N1N=C2N(Cc3ccccc3)C(=O)c3c(sc4c3CCCC4)N2C1c1cn(-c2ccccc2)nc1-c1ccc(Cl)cc1 (stereo not given)
The growth of the first is lower: 89.8% for the first, 93% for the second.

Compared with `Nc1nc2ccc(CNc3ccc(C(=O)NC(CC(=O)O)C(=O)O)cc3)cc2c(=O)[nH]1` (stereo not given), `O=C(Nc1ccc(F)cc1)Nc1ccc(Cl)c([N+](=O)[O-])c1` is lower in growth: 97.5% for the first, 55.8% for the second.

Going from `CCc1c(C)c2cc3c(c(C)c2oc1=O)OCC(=O)N3` to `COC(=O)c1oc2c(C(C)=O)c(OCCCN(C)C)ccc2c1C`, the growth rises from 59.5% to 97.3%.

Going from `COc1cc2nc(C(=O)N3CCCCC3)cc(Nc3ccccc3)c2cc1OC` to `COc1ccc(-c2nnc(NC(=O)CN3CCN(c4cc5c(cc4F)c(=O)c(C(=O)O)cn5C4CC4)CC3)s2)cc1OC`, the growth falls from 95% to 91.5%.

Compared with `COc1cc(CN(c2ccc(Cl)cc2)C2OC(=O)c3ccccc32)cc(OC)c1OC` (stereo not given), `COc1ccc(C2CC(c3cc(Cl)c(C)cc3OC)=NN2c2ccc(S(N)(=O)=O)cc2)cc1OC` (stereo not given) is higher in growth: 59.6% for the first, 101% for the second.

Compared with `COc1ccc(Cl)cc1NC(=O)c1cc2c(n1C)-c1nc(NC(=O)C(C)C)sc1CC2`, `COc1ccc(Cl)cc1NC(=O)c1cc2c([nH]1)-c1nc(NC(=O)C(C)C)sc1CC2` is higher in growth: 83.4% for the first, 93.4% for the second.

First: Cc1[nH]n(C(=O)c2ccncc2)c(=O)c1N=Nc1ccc(S(=O)(=O)Nc2ccncn2)cc1
Second: COc1ccc2c(c1)O/C(=C/c1ccc(OCC(=O)Nc3ccc(S(N)(=O)=O)cc3)cc1)C2=O
The growth of the first is lower: 96.7% for the first, 99.4% for the second.

Going from `CN(C)c1ccc(/C=N/n2c(-c3cc(F)c(Cl)cc3Cl)nn(CN3CCOCC3)c2=S)cc1` to `O=c1c2ccccc2sc2c(NCCN3CCOCC3)nc3ccccc3c12`, the growth falls from 110% to 52.7%.

First: O=C(NOC1OC(CO)C(O)C(O)C1O)Nc1ccccc1 (stereo not given)
Second: O=C(CSc1nnc(-c2ccc(Cl)cc2)o1)Nc1ccc(C(=O)/C=C/c2ccccc2)cc1
The growth of the first is higher: 103% for the first, 101% for the second.

Compared with `CCC1CN2C(=N1)c1ccccc1-c1cc(Cl)ccc12` (stereo not given), `Clc1ccc(CN2COc3c(ccc4cccnc34)C2)cc1Cl` is lower in growth: 89.1% for the first, 55.4% for the second.

First: CC12CCC3C(CCC4CC(O)CCC43C)C1C/C(=C/O)C(=O)O2 (stereo not given)
Second: C=C1C(=O)O[C@H]2[C@H]1CC/C(COC(=O)OC/C1=C/CC[C@@]3(C)O[C@H]3[C@H]3OC(=O)[C@@H](CN(C)C)[C@@H]3CC1)=C\CC[C@@]1(C)O[C@@H]21
The growth of the first is higher: 98.4% for the first, 57.4% for the second.

Going from `Fc1cccc(F)c1C#Cc1ccc2cccnc2c1` to `Cc1c(NC(=O)c2sc3nc4c(cc3c2N)CN(Cc2ccccc2)CC4)cccc1C(F)(F)F`, the growth falls from 91.6% to 31%.

Compared with `CC1(C)N=C(N)N=C(N)N1c1ccc(F)c(C(F)(F)F)c1`, `Nc1nc(Cl)c2c(C(F)(F)F)cn(CC3CCNCC3)c2n1` is lower in growth: 99.3% for the first, 88.7% for the second.

Going from `Cc1cc[n+](CCCC[n+]2ccc(C)cc2)cc1` to `CC(Cl)(CCl)CS(=O)(=O)c1ccc(Cl)cc1` (stereo not given), the growth falls from 104% to 97.3%.

Going from `CC(=O)Oc1ccc(C(OC(C)=O)OC(C)=O)cc1` to `CCNc1cc(S(=O)(=O)O)ccc1C`, the growth falls from 105% to 104%.

Going from `Nn1c(CN2CCN(c3cc4c(cc3F)c(=O)c(C(=O)O)cn4C3CC3)CC2)n[nH]c1=S` to `CC1(C)Cc2c(Br)c(Br)c(Br)c(OCC(O)CN3CCN(c4ccccn4)CC3)c2O1` (stereo not given), the growth falls from 108% to 89.2%.

First: CCN(CC)CCNc1ccc([N+](=O)[O-])c2sc3cc(Cl)ccc3c(=O)c12
Second: COc1ccc(SC2c3ccc(O)cc3Oc3nc(N)c(C#N)c(N)c32)cc1 (stereo not given)
The growth of the first is lower: 80.2% for the first, 94.4% for the second.

Compound `CCCCCn1ncc(-c2c(O)c(O)cc3c(O)c(-c4c(C)cc5c(-c6cnn(CCCCC)n6)c(O)c(O)cc5c4O)c(C)cc23)n1` has a growth of 31%.

In the case of `CN1CCN(CC(=O)N(C)c2ccc(N=C(c3ccccc3)c3c(O)[nH]c4ccc(C#N)cc34)cc2)CC1`, the growth is reported as -2.32% (active).
With `Nc1ncnc2c1c(C(F)(F)F)cn2[C@@H]1O[C@H](CO)[C@@H](O)[C@H]1O` the growth was -0.85% (active).
For `CCCCCCCCCCCCCCCC(=O)NS(=O)(=O)OC[C@H]1O[C@@H](n2cnc3c(N)ncnc32)[C@H](O)[C@@H]1O`, the growth was -14.6% (active).
